The structures appear in SMILES notation. Results filed as inconclusive are left out. Active and inactive are the calls of the source. How the source made its calls: active means hit-call score of the fitted dose curve at least 0.9, where 1 is the maximum; inconclusive means response in the unintended direction; inactive means score below 0.9.

As a reminder, the AC50 is the concentration giving half of the maximal activity seen.

Chain of Bile acid receptor (Homo sapiens) (Q96RI1 whole entry, looked up, the tested form may be a part): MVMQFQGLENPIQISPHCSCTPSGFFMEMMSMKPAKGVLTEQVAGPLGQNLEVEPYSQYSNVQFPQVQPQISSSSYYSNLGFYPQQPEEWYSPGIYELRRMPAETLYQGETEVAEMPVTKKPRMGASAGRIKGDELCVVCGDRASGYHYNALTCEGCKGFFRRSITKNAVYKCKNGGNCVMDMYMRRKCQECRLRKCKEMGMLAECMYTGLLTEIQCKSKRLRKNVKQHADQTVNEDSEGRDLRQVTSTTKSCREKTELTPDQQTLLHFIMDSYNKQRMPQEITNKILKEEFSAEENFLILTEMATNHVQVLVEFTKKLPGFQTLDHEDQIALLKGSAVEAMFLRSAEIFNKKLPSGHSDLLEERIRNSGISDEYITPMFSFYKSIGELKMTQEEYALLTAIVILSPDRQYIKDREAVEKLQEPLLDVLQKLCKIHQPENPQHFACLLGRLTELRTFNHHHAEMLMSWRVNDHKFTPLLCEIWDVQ

The test has as its target Bile acid receptor (Homo sapiens) (UniProt Q96RI1). The experiment in a line: OT_FXR_FXRSRC1_0480: Odyssey Thera (OT) 8-hour HEK293T Protein-Complementation Assay for Farnesoid X receptor/SRC-1 Co-activator (AID 2283383). The procedure: OT_FXR_FXRSRC1_0480 is a cell-based assay that uses HEK293T, a human kidney cell line, with measurements taken at 8 hours after chemical dosing in a 384-well plate.OT_FXR_FXRSRC1_0480 is one of one assay component(s) measured or calculated from the OT_FXR_FXRSRC1_0480 assay. It is designed to make measurements of protein fragment complementation, a form of binding reporter, as detected with fluorescence intensity signals by Protein-fragment Complementation technology.Data from the assay component OT_FXR_FXRSRC1_0480 was analyzed into 1 assay endpoint. This assay endpoint, OT_FXR_FXRSRC1_0480, was analyzed in the positive analysis fitting direction relative to DMSO as the negative control and baseline of activity. Using a type of binding reporter, measures of receptor for gain-of-signal activity can be used to understand the binding at the pathway-level as they relate to the gene NR1H4. Furthermore, this assay endpoint can be referred to as a primary readout, because the performed assay has only produced 1 assay endpoint. To generalize the intended target to other relatable targets, this assay endpoint is annotated to the nuclear receptor intended target family, where the subfamily is non-steroidal.
Protein-fragment complementation assay, or PCA, is a method for the identification and quantification of protein-protein interactions. In the PCA, the proteins of interest ("bait" and "prey") are each covalently linked to fragments of a third protein (e.g. DHFR, which acts as a "reporter"). Interaction between the bait and the prey proteins brings the fragments of the reporter protein in close proximity to allow them to form a functional reporter protein whose activity can be measured.
For the molecule `CC1(C)CC(N=C=O)CC(C)(CN=C=O)C1` (stereo unspecified), the outcome was inactive.
As to `COc1cc(C=O)ccc1O`, the molecule was called inactive.
On to `Cc1ccccc1Cl`, for which the molecule was called inactive.
Take `NC(=O)Cn1c(=O)cc(CCN2CCN(c3nccc4sccc34)CC2)c2ccc(F)cc21`: the outcome was inactive.
As to `Cc1cc(=O)[nH]c(=S)[nH]1`, the call was inactive.
As for `Nc1ccc(S(=O)(=O)c2ccc(N)cc2)cc1`, the call was inactive.
For the molecule `O=C(O)CCCCC(=O)O`, the molecule was called inactive.
The same measure, in the same setting: with `CCCCCCCCCCO` the entry was “inactive”.
Regarding `Cc1c(C(=O)O)c(O)cc2c1C(=O)c1c(O)c([C@@H]3O[C@H](CO)[C@@H](O)[C@H](O)[C@H]3O)c(O)c(O)c1C2=O`, the molecule was called inactive.
Take `Nc1nc(N)c2nc(CNc3ccc(C(=O)N[C@@H](CCC(=O)O)C(=O)O)cc3)cnc2n1`: the call was inactive.
In the case of `O=c1[nH]cc(F)c(=O)[nH]1`, the result was inactive.
In the case of `O=C(O)Cc1ccccc1Nc1c(Cl)cccc1Cl`, the result was inactive.
With `CCCCc1ccc2c(n1)[C@@H](c1ccc(OC)cc1C[C@H](C)C(=O)O)[C@H](C(=O)O)[C@H]2c1ccc2c(c1)OCO2`, the molecule was classed as inactive.
In the case of `Cc1ccc(Cl)cc1`, the outcome was inactive.
`C[Si]1(C)O[Si](C)(C)O[Si](C)(C)O[Si](C)(C)O1`: the outcome was inactive.
With `CCc1c(C(=O)NN2CCCCC2)nn(-c2ccc(Cl)cc2Cl)c1-c1ccc(Br)cc1`, the call was inactive.
As for `Oc1ccc2ccccc2c1N=Nc1ccccc1`, the AC50 was 36.5 µM (active).
`CCOC(=O)C(C)(C)Oc1ccc(Cl)cc1`: the result was inactive.
Take `C=CCOC(=O)c1ccccc1C(=O)OCC=C`: the molecule was called inactive.
Still for that read-out and setting: with `COc1cc(-c2nc(NC(=O)c3cc4cc(C)cc(C)c4n3CC(=O)O)sc2CCC2CCCCC2)c(OC)cc1Cl` the entry was “inactive”; with `CCCCCCCCCCCC(=O)OC`, “inactive”; with `CNC(=O)[C@H]1O[C@@H](n2cnc3c(NCc4cc(Cl)ccc4OCc4cc(C)no4)ncnc32)[C@H](O)[C@@H]1N`, “inactive”.
The same measure, in the same setting: then `NS(=O)(=O)c1cc2c(cc1Cl)NCNS2(=O)=O`, with “inactive”; and `COc1cc(S(=O)(=O)O)c(C)cc1N=Nc1c(O)ccc2cc(S(=O)(=O)O)ccc12`, with “inactive”.
Regarding `Cc1cc(NC(=O)C(=O)O)cc(C)c1Oc1ccc(O)c2c1CCC2`, the outcome was inactive.
The same measure, in the same setting: then `CCCCN(CCCC)CCCC`, with “inactive”.

The record behind these values is PubChem BioAssay (EPA / NIEHS).
